Only some compounds are listed: those with a hit (about 3.5% of all), similar ones and a draw of the others.
MITF primary = inhibitors of human MITF. O75030. AlphaScreen MITF homodimerization, bead proximity signal. inhibition, % at 2.6 µM. actives 0.91% (n = 650,000). AID 1259374; in the data active = inhibition above about 50%;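 also: 0% = vehicle wells with protein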
Target sequence (O75030 whole entry, looked up): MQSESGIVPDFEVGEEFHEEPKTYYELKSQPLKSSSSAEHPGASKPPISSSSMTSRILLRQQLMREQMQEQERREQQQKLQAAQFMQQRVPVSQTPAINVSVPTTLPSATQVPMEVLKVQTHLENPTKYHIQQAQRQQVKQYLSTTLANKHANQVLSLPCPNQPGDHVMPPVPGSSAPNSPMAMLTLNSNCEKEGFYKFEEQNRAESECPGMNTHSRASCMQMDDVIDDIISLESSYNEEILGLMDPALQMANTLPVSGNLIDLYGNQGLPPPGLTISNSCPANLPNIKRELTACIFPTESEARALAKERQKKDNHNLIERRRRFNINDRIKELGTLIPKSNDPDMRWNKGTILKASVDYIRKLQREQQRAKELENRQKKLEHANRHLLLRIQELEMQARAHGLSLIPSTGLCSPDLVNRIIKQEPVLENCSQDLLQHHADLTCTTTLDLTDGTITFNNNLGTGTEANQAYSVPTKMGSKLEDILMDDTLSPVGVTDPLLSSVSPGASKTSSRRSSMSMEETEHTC
FBW7 act = activators of human E3 ligase FBW7 | AlphaScreen FBW7–phospho-cyclin E peptide binding, activator screen | actives 0.13% (n = 650,000) | normalized activity (activation), % at 26.1 µM; in the data active = normalized activity above about 1.9%;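 also: purified mutant Fbw7 with reduced substrate affinity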
TEAD-YAP inh = TEAD-YAP interaction inhibition | AID 1259422 | HEK-TIYL cells, TEAD-Gal4/YAP UAS-luciferase luminescence | inhibition, % at 9.12 µM | actives 1.4% (n = 640,000); in the data active = inhibition above about 32%;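 also: 0% = median of test compound wells and 100% = reference inhibitor wells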
GPR151 activ = activates the human receptor GPR151 | Q8TDV0 | PathHunter beta-arrestin GPR151 cells, luminescence | activation, % at 11.2 µM | actives 1% (n = 650,000); in the data active = activation above about 4.9%;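 also: 0% = median of compound wells and 100% = cells with positive control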
GPR151 conf act = human GPR151 activation, confirmation screen | shares compounds with GPR151 activ | GPR151 PathHunter beta-arrestin cells, luminescence, 90 min; % of EA-reagent control over plate median | activation, % at 11.2 µM | 6,700 tested, under 10 active;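 active = mean percent activation across replicates above the confirmation screen cutoff of 4.91%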
GPR119 ag = activates human GPR119 in a GPR151 counter-screen. GPR119 PathHunter beta-arrestin cells, luminescence, 90 min; 0 = compound-well median, 100 = enzyme-acceptor control. actives 0.3% (n = 6,700). shares compounds with GPR151 activ. activation, % at 11.2 µM;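 active = mean percent activation in the counterscreen above 29.09%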;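 also: counterscreen on off-target GPR119 to flag nonselective hits from the GPR151 activator screen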
Active calls of the source: *; nt = no result given.

SMILES	MITF primary	FBW7 act	TEAD-YAP inh	GPR151 activ	GPR151 conf act	GPR119 ag
O=C(Nc1ccc(Oc2cccc(Oc3ccc(NC(=O)c4ccccc4F)cc3)c2)cc1)c1ccccc1F	11.7	0.0	-1.5	18.3*	-0.6	-10.3
COc1ccc(NC(=O)NCCCN2CCN(C3CCCCC3)CC2)cc1	-2.4	-0.1	-2.0	-0.1	nt	nt
Cc1sc2nc(Cc3ccccc3)n(C3CCN(CC(N)=O)CC3)c(=O)c2c1C	4.5	0.0	-0.1	6.1*	1.3	-8.0
CCC(=O)Nc1cccc(NC(=O)COc2ccc([N+](=O)[O-])cc2)c1	7.7	0.0	3.3	12.4*	-0.1	-2.2
CNc1ccc(/C=C/C(=O)c2ccc(S(=O)(=O)NCc3ccco3)cc2)cc1[N+](=O)[O-]	-5.8	-0.3	-4.9	5.6*	-0.6	-2.5
CC1=C(C)/C(=N/OC(=O)c2ccc(C)cc2)C=CC1=O	2.0	0.0	-1.9	7.0*	-0.1	11.6
CC(NC(=O)c1ccc(F)cc1)c1ccc2c(c1)OCCO2 (stereo unspecified)	4.9	-0.2	-1.4	0.2	nt	nt
Cc1ccc(-n2c(C)cc(/C=N/Nc3ccccn3)c2C)cc1	1.6	0.1	-18.8	5.5*	0.1	8.6
O=C(/C=C/c1ccccc1)c1ccc([N+](=O)[O-])o1	17.9	0.0	13.0	-1.4	nt	nt
COc1cc(CN2CCc3nnc(CCc4ccccc4)n3CC2)cc(OC)c1OC	5.4	0.1	17.7	7.1*	0.2	8.2
CC(C)(C)NS(=O)(=O)c1ccc2c(c1)C(=NO)c1cc(S(=O)(=O)NC(C)(C)C)ccc1-2	-0.9	0.1	-2.2	3.7	nt	nt
O=[N+]([O-])c1ccc(N2CCN(Cc3ccoc3)CC2)cc1	8.2	-0.1	-1.3	-0.2	nt	nt
Cc1ccc(-c2nc(CSCC(=O)N3CCN(C(=O)c4ccco4)CC3)c(C)o2)cc1	0.9	-0.1	-9.1	-0.2	nt	nt
CCOC(CNC(=O)c1nnc(-c2ccccc2)o1)OCC	7.4	-0.1	-6.0	-0.7	nt	nt
COc1cc2c(cc1/C=C1/NC(=O)N(c3cccc(Cl)c3)C1=O)OCO2	1.0	-0.1	11.2	8.5*	0.3	6.8
CN1C(=O)/C(=C/C2=Cc3ccccc3OC2)SC1=S	-6.3	-0.1	5.6	1.1	nt	nt
Cc1cccn2c(=O)c(/C=C(\C#N)C(=O)N3CCCCC3)c(Oc3ccc(F)cc3)nc12	-15.7	0.1	10.7	5.7*	-0.5	-11.5
O=C(/C=C/c1ccccc1)N1CCN(c2nc3ccccc3s2)CC1	-1.2	0.1	-7.6	1.2	nt	nt
CCNC(=O)CNS(=O)(=O)c1ccc(C)cc1	4.2	-0.1	2.4	7.9*	-0.1	0.9
COc1cc(C#N)c(NC(=S)N2CCCC2)cc1OC	6.7	0.1	-1.1	5.4*	-1.0	-2.8
COc1ccccc1CNC(=O)c1c(O)c2ccccc2n(C)c1=O	-0.3	0.0	3.2	-0.7	nt	nt
CCOC(=O)C1=C(C)OC(N)=C(C#N)C1c1cccs1 (stereo unspecified)	6.2	0.0	-2.5	-1.7	nt	nt
CC(NC(=O)Nc1ccc(F)cc1F)c1ccc2c(c1)OCO2 (stereo unspecified)	7.2	0.0	-4.6	7.2*	0.7	0.1
COc1ccc(/C=C/C(=O)OCC#N)cc1	1.5	-0.2	-5.3	0.1	nt	nt
OCC1CCCN1c1nc(NC2CCN(Cc3ccccc3)CC2)c2ncn(C3CCCCC3)c2n1 (stereo unspecified)	1.6	-0.3	-14.6	-0.8	nt	nt
SMILES	MITF primary	FBW7 act	TEAD-YAP inh	GPR151 activ	GPR151 conf act	GPR119 ag
COc1ccc(/C=C2/C(=N)N3C(=NC2=O)SN=C3S(=O)(=O)C(C)C)cc1	1.8	-0.2	7.9	-0.9	nt	nt
CCOC(=O)c1oc2cccc(O)c2c1CN(C)C	-4.3	-0.1	-0.6	3.4	nt	nt
COc1ccccc1/C=N/N=C1/NC(=O)C(CC(=O)Nc2ccc(Cl)cc2)S1 (stereo unspecified)	-1.9	-0.2	2.9	0.8	nt	nt
CC(=O)c1cc2c(cc1NS(=O)(=O)c1ccc(C(C)(C)C)cc1)OCO2	3.5	-0.1	-4.0	0.3	nt	nt
COc1cc2nc(Nc3ccccn3)nc(Nc3cc(OC)c(OC)c(OC)c3)c2cc1OC	8.2	-0.2	14.3	7.3*	1.5	3.3
CCCCCCc1c(C)c2ccc(OC(C)C(=O)OC)cc2oc1=O (stereo unspecified)	-6.1	0.0	3.7	5.7*	0.0	-10.0
COC(=O)c1ccc(C)c(NS(=O)(=O)c2ccc(OC)c(OC)c2)c1	4.2	-0.4	-1.3	1.1	nt	nt
COc1ccc(NC(=O)COC(=O)c2ccc(NC(C)=O)cc2)c([N+](=O)[O-])c1	17.2	0.7	10.2	1.5	nt	nt
CCOC(=O)C1=C(C)OC(N)=C(C#N)C1c1ccc(OC)c(OCC)c1 (stereo unspecified)	-21.8	0.0	0.6	5.2*	0.1	9.8
CCCOC(=O)CSC1=C(C#N)C(c2ccc3c(c2)OCO3)CC(=O)N1 (stereo unspecified)	-1.5	-0.1	0.6	3.3	nt	nt
COc1ccc(N2C(=O)CC(N(CCc3ccc(OC)c(OC)c3)C(=O)c3ccccc3)C2=O)cc1 (stereo unspecified)	-11.0	-0.1	2.8	5.2*	-0.2	-6.9
O=C1COc2cc(S(=O)(=O)NCc3ccc(Cl)cc3)ccc2N1	2.2	-0.2	-6.8	0.1	nt	nt
O=c1c2cc(Cl)ccc2nc2ccc(N3CCCC3)nn12	-0.4	0.1	-47.6	-0.2	nt	nt
COc1ccc(-c2nc3ccccc3c(=O)n2NCc2ccc(N(C)C)cc2)cc1OC	2.8	-0.3	-0.5	1.5	nt	nt
CCOC(=O)C1CCCN(CCC(=O)Nc2ccccc2)C1 (stereo unspecified)	11.2	0.1	3.9	1.0	nt	nt
CCN(CC)c1ncnc2sc(C(=O)NCCC3=CCCCC3)c(C)c12	13.0	0.3	-1.8	-0.9	nt	nt
CN(C)/N=C/c1ccc(OC(=O)c2ccccn2)cc1	43.4	-0.3	-4.9	-1.6	nt	nt
O=C(Nc1ccccc1F)C1CCN(C(=O)Cc2ccccc2)CC1	3.0	-0.2	1.4	5.4*	-0.7	-11.7
CCOC(=O)c1cccc(N(Cc2ccccc2)S(=O)(=O)c2ccc(F)cc2)c1	1.6	0.7	6.7	-0.7	nt	nt
CCCC1=NN2C(=N)/C(=C/c3ccccc3OCc3ccccc3)C(=O)N=C2S1	16.6	0.5	-12.0	-0.5	nt	nt
COc1ccc(NC2=C(C(C)=O)C(c3ccc([N+](=O)[O-])cc3)C(C(C)=O)C(C)(O)C2)cc1 (stereo unspecified)	9.3	0.3	9.4	0.4	nt	nt
Cc1oc2ccc(OC(=O)c3cccc([N+](=O)[O-])c3)cc2c1C(=O)OC(C)C	5.1	0.2	11.4	-0.6	nt	nt
CN(C)c1ccc(C(=S)N2CCOCC2)cc1	-3.3	0.0	-0.3	9.7*	0.4	-7.1
Cc1ccccc1NC(=O)NC1(C(=O)N2CCN3CCCC3C2)CCCCC1 (stereo unspecified)	0.1	0.1	-1.3	12.2*	0.3	-1.1
COc1ccc(Cc2nnc(Nc3cc(Cl)ccc3C)[nH]c2=O)cc1	13.2	0.1	-2.6	5.0*	0.0	14.3
CCC(Oc1ccccc1)c1nnc(NC(=O)Cc2ccccc2)s1 (stereo unspecified)	17.1	0.4	3.6	27.9*	-0.3	-10.6

Compound activity: PubChem BioAssay, The Scripps Research Institute Molecular Screening Center
